Experimental data from PubChem BioAssay (NCATS).
Results filed as inconclusive are left out. A call without a number means that no potency is given here. The source made the active and inactive calls. Calls follow the shape of the dose curve; as a rule, active = well fitted inhibition curve with a large enough effect; inconclusive = small, poorly fitted or top-dose-only effect; inactive = no such curve, though single readings can be large or run the other way.

assay: Primary qHTS for small molecule stabilizers of the endoplasmic reticulum resident proteome: Secreted ER Calcium Modulated Protein (SERCaMP) assay (AID 1508630); details: SH-SY5Y GLuc-SERCaMP (Gaussia luciferase released on ER calcium loss) secretion, thapsigargin, luminescence; series mostly up to 38.4 µM
In short: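 The SH-SY5Y reporter protocol was run at 3 concentrations up to 38.3 uM (primary) or 11 concentrations (follow-up): 16 h compound, 100 nM thapsigargin for 4 h, then extracellular luciferase luminescence.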

Structure (SMILES) | Potency
COc1ccc(C2(C#N)CCC(C(=O)O)CC2)cc1OC1CCCC1 (stereo not drawn) | inactive
O=C(NOCC1CC1)c1ccc(F)c(F)c1Nc1ccc(I)cc1Cl | inactive
CC1Cc2ccccc2N1NC(=O)c1ccc(Cl)c(S(N)(=O)=O)c1 (stereo not drawn) | inactive
COC1=C(OC)C(=O)C(CCCCCCCCCCO)=C(C)C1=O | inactive
Nc1nc(Cl)nc2c1ncn2[C@H]1C[C@H](O)[C@@H](CO)O1 | inactive
CC(=O)NC[C@H]1CN(c2ccc(N3CCOCC3)c(F)c2)C(=O)O1 | inactive
CCCCN(CCCC)CCC(O)c1cc2c(Cl)cc(Cl)cc2c2cc(C(F)(F)F)ccc12 (stereo not drawn) | inactive
O=c1oc2cc(O)ccc2s1 | inactive
O=c1ccc2ccc(O)c(O)c2o1 | inactive
COc1cc(C(C)=O)ccc1OCCCN1CCC(c2noc3cc(F)ccc23)CC1 | inactive
CCCCCCCCOc1ccccc1C(=O)Nc1ccc(C(=O)OCC[N+](C)(CC)CC)cc1 | inactive
NS(=O)(=O)c1cc(C(=O)O)c(NCc2ccco2)cc1Cl | inactive
Cc1ccc(C(=O)c2cc(O)c(O)c([N+](=O)[O-])c2)cc1 | inactive
CCOc1cc(CC(=O)N[C@@H](CC(C)C)c2ccccc2N2CCCCC2)ccc1C(=O)O | inactive
Cc1nc(Nc2ncc(C(=O)Nc3c(C)cccc3Cl)s2)cc(N2CCN(CCO)CC2)n1 | inactive
O=c1c(O)c(-c2ccc(O)cc2O)oc2cc(O)cc(O)c12 | inactive
Cc1cc(=O)c2c(O)c3c(O)cc(=O)c4c3c3c(cc(O)c1c23)C(C)(C)C=4O | inactive
CCN(CC)CCOc1ccc(Cc2ccccc2)cc1 | inactive
